Records with an inconclusive call do not appear. Unmarked numbers belong to inactive results. Activity calls are given as the source filed them. The call rests on the fitted dose curve; in most records, active means well fitted inhibition curve with a large enough effect; inconclusive means small, poorly fitted or top-dose-only effect; inactive means flat fitted curve, though single readings scatter.

activity, negative = inhibition and Potency data for twelve molecules are collected here from PubChem BioAssay (NCATS).

Assay [1] is described as follows: qHTS profiling for inhibitors of Plasmodium falciparum proliferation (AID 504749). Further: nearly all actives have a fitted effect of over 60% in size.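 On activity, negative = inhibition: 0% = DMSO vehicle and full inhibition = artemisinin control.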 As to conditions: P. falciparum in erythrocytes, SYBR Green DNA, 72 h. The procedure, abridged: (§1)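 SYBR Green fluorescence (ex 485 nm, em 535 nm) reports parasite DNA after 72 h compound exposure of infected red cells at 0.3% parasitemia, 2.5% hematocrit; signal normalized to 0.29 uM artemisinin and vehicle wells.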

The subject of assay [2] is 3D7. Described as above. As to conditions: P. falciparum in erythrocytes, SYBR Green DNA, 72 h; series mostly up to 28.7 µM. The procedure, abridged:
as §1

Assay [3] relates to 7G8. The description is as above. Particulars: P. falciparum in erythrocytes, SYBR Green DNA, 72 h; series mostly up to 28.7 µM. In a few lines:
as §1

For assay [4], the system named is AA1029. The assay is described as above. As to conditions: P. falciparum in erythrocytes, SYBR Green DNA, 72 h; series mostly up to 28.7 µM. In a few lines: as §1
The subject of assay [5] is AS120. The description is as above. As to conditions: P. falciparum in erythrocytes, SYBR Green DNA, 72 h; series mostly up to 28.7 µM. In a few lines: as §1
Assay [6] deals with ATS189. The description is as above. Particulars: P. falciparum in erythrocytes, SYBR Green DNA, 72 h; series mostly up to 28.7 µM. In a few lines:
as §1

Assay [7] deals with ATS95. The assay is described as above. Particulars: P. falciparum in erythrocytes, SYBR Green DNA, 72 h; series mostly up to 28.7 µM. The procedure, abridged:
as §1

In assay [8] the test system is C2A. The assay is described as above. As to conditions: P. falciparum in erythrocytes, SYBR Green DNA, 72 h; series mostly up to 28.7 µM. In a few lines:
as §1

The test system of assay [9] is CP185. Described as above. As to conditions: P. falciparum in erythrocytes, SYBR Green DNA, 72 h; series mostly up to 28.7 µM. In a few lines: as §1
Assay [10] relates to CP191. The assay is described as above. As to conditions: P. falciparum in erythrocytes, SYBR Green DNA, 72 h; series mostly up to 28.7 µM. In a few lines: as §1
For assay [11], the system named is CP192. The assay is described as above. Particulars: P. falciparum in erythrocytes, SYBR Green DNA, 72 h; series mostly up to 28.7 µM. In a few lines: as §1
The subject of assay [12] is CP194. Described as above. Particulars: P. falciparum in erythrocytes, SYBR Green DNA, 72 h; series mostly up to 28.7 µM. In a few lines: as §1
Assay [13] relates to CP201. The description is as above. As to conditions: P. falciparum in erythrocytes, SYBR Green DNA, 72 h; series mostly up to 28.7 µM. In a few lines: as §1
The test system of assay [14] is CP211. The assay is described as above. Particulars: P. falciparum in erythrocytes, SYBR Green DNA, 72 h; series mostly up to 28.7 µM. In a few lines: as §1
The test system of assay [15] is CP215. Described as above. Particulars: P. falciparum in erythrocytes, SYBR Green DNA, 72 h; series mostly up to 28.7 µM. The procedure, abridged: as §1
The test system of assay [16] is CP217. Described as above. As to conditions: P. falciparum in erythrocytes, SYBR Green DNA, 72 h; series mostly up to 28.7 µM. In a few lines:
as §1

Assay [17] has as its system CP237. Described as above. As to conditions: P. falciparum in erythrocytes, SYBR Green DNA, 72 h; series mostly up to 28.7 µM. The procedure, abridged: as §1
In assay [18] the test system is CP203. The description is as above. As to conditions: P. falciparum in erythrocytes, SYBR Green DNA, 72 h; series mostly up to 28.7 µM. In a few lines:
as §1

The mark [19] stands for this setting: at 28.7 µM (top of the series), parasite line A.
[20] abbreviates: at 28.7 µM (top of the series), parasite line B.
The mark [21] stands for this setting: at 12.8 µM (top of the series), parasite line A.
The mark [22] stands for this setting: at 12.8 µM (top of the series), parasite line B.
Potency means the concentration at half of the fitted maximal effect.

`COc1cc2c(cc1OC)C(C(C(=O)N(CCc1ccc(OC)c(OC)c1OC)CCc1ccc(OC)c(OC)c1OC)c1ccccc1)=NCC2` (stereo not given): the figures for the activity, negative = inhibition in [1] (setting [19]) and in [1] (setting [20]) were 14.8% and -1.99%, respectively. Also, the Potency in assay [2] is 4.47 µM (active); in assay [3], 0.316 µM (active); in assay [4], 2.51 µM (active); in assay [7] it was 3.55 µM (active); in assay [9] it was 10 µM (active); in assay [10], 10 µM (active). In addition, the Potency in [11] was 13.5 µM (active); in assay [12] it was 13.5 µM (active); in assay [13] it was 15.1 µM (active); in [14] it was 12 µM (active); in assay [15], 6.75 µM (active); in assay [16] it was 4.47 µM (active). The Potency in [17] was 2 µM (active). Further, the Potency result in assay [5], in assay [6] and in assay [8] was “inactive” each time.

Regarding `Oc1c(Cl)cc(Cl)cc1Sc1cc(Cl)cc(Cl)c1O`, the activity, negative = inhibition was -0.752% in assay [1] (setting [19]) and -1.75% in assay [1] (setting [20]). Besides, the Potency entry in assay [2], in [3], in assay [4], in [5], in [6] and in assay [7] was “inactive” each time. In addition, the Potency result in [8], in [9], in assay [10], in assay [11], in [12] and in assay [13] was “inactive” throughout. Besides, the Potency entry in assay [14], in [15], in assay [16] and in assay [17] was “inactive” throughout.

On to `COc1cc(-c2ccc(=O)[nH]n2)ccc1OC(F)F`, for which the Potency in assay [1] (parasite line A) was 11.2 µM (active); in assay [1] (parasite line B), 0.891 µM (active); in assay [4], 0.178 µM (active); in assay [5] it was 0.891 µM (active); in assay [7] it was 0.251 µM (active); in [17], 0.112 µM (active). For the same molecule, the Potency entry in [2], in [3], in [6], in assay [8], in assay [13] and in [16] was “inactive” in each case.

Regarding `C[C@@H]1C[C@H]2[C@@H]3CCC4=CC(=O)C=C[C@]4(C)[C@@]3(F)[C@@H](O)C[C@]2(C)[C@H]1C(=O)CO`, the activity, negative = inhibition was -3.59% in [1] (setting [19]) and -8.33% in assay [1] (setting [20]). Further, the Potency entry in assay [2], in assay [4], in [5], in assay [7], in [8] and in assay [9] was “inactive” each time. Also, the Potency result in [10], in [12], in [13], in assay [14], in assay [15] and in assay [16] was “inactive” each time. For the same molecule, the Potency in assay [3] is 11.2 µM (active); in [6], 0.316 µM (active).

Take `CCOc1ccc(NC(=O)CC(C)O)cc1` (stereo not given): the activity, negative = inhibition is -3.02% in assay [1] (setting [19]) and 4.79% in assay [1] (setting [20]). Besides, the Potency entry in assay [2], in assay [3], in assay [4], in assay [5], in assay [6] and in [7] was “inactive” in each case. The Potency result in assay [8], in assay [9], in [10], in assay [11], in [12] and in assay [13] was “inactive” each time. Also, the Potency entry in [14], in assay [15], in [16] and in [17] was “inactive” in each case.

Regarding `COc1ccc(CN2CCN(C(c3ccc(F)cc3)c3ccc(F)cc3)CC2)c(OC)c1OC`, the Potency was 8.91 µM (active) in [1] (parasite line A); 8.91 µM (active) in [1] (parasite line B); 7.94 µM (active) in assay [2]; 2.82 µM (active) in assay [3]; 10 µM (active) in assay [4]; 7.08 µM (active) in assay [5]. Besides, the Potency is 10 µM (active) in [6]; 12.6 µM (active) in assay [7]; 12.6 µM (active) in assay [8]; 10 µM (active) in assay [9]; 7.94 µM (active) in [10]; 15.1 µM (active) in assay [12]. The Potency in [13] was 15.1 µM (active); in assay [18], 13.5 µM (active); in assay [14], 16.9 µM (active); in assay [16], 11.2 µM (active); in [17], 8.91 µM (active).

Take `O=C(O)CNC(=O)c1ccccc1`: the activity, negative = inhibition was -0.717% in assay [1] (setting [19]) and 10.3% in assay [1] (setting [20]). Also, the Potency result in assay [2], in assay [3], in [4], in assay [5], in [6] and in [7] was “inactive” throughout. Further, the Potency entry in assay [8], in assay [9], in assay [10], in [11], in assay [12] and in assay [13] was “inactive” each time. The Potency result in [14], in assay [15], in assay [16] and in assay [17] was “inactive” throughout.

With `Cc1ccnc(NS(=O)(=O)c2ccc(N)cc2)n1`, the results for the activity, negative = inhibition in assay [1] (setting [21]) and in assay [1] (setting [22]) were 9.46% and -14.9%, respectively. Further, the Potency entry in assay [2], in [3], in [4], in assay [5], in assay [6] and in [7] was “inactive” each time. Also, the Potency result in assay [8], in [9], in assay [10], in assay [11], in [12] and in assay [13] was “inactive” each time. The Potency entry in assay [14], in [16] and in assay [17] was “inactive” each time.

Take `CCn1cc(C(=O)O)c(=O)c2cnc(N3CCCC3)nc21`: the activity, negative = inhibition in assay [1] (setting [21]) is -13.8%; in [1] (setting [22]), 2.72%. Moreover, the Potency result in [2], in [3], in assay [4], in assay [5], in [6] and in assay [7] was “inactive” each time. In addition, the Potency entry in assay [8], in assay [9], in [10], in assay [11], in [12] and in assay [13] was “inactive” throughout. Moreover, the Potency entry in assay [14], in assay [15], in assay [16] and in assay [17] was “inactive” in each case.

On to `CCOC(=O)n1ccn(C)c1=S`, for which the results for the activity, negative = inhibition in assay [1] (setting [21]) and in [1] (setting [22]) were 10% and -6.82%, respectively. Moreover, the Potency result in assay [2], in [3], in [4], in assay [5], in assay [6] and in assay [7] was “inactive” each time. In addition, the Potency entry in assay [8], in assay [9], in assay [10], in assay [11], in assay [12] and in assay [13] was “inactive” each time. The Potency result in assay [14], in [15], in assay [16] and in [17] was “inactive” each time.

Take `NC(=NCCCCCCN=C(N)/N=C(\N)Nc1ccc(Cl)cc1)/N=C(\N)Nc1ccc(Cl)cc1`: the Potency in assay [1] (parasite line A) was 3.16 µM (active); in assay [1] (parasite line B) it was 3.98 µM (active); in assay [2] it was 1.41 µM (active); in assay [3], 0.251 µM (active); in [4], 1 µM (active); in assay [5] it was 1.26 µM (active). The Potency in assay [6] was 1.78 µM (active); in assay [7], 2 µM (active); in assay [8] it was 2.24 µM (active); in [9] it was 1.78 µM (active); in assay [10], 1.12 µM (active); in [11], 1.69 µM (active). In addition, the Potency in [12] is 1.51 µM (active); in assay [13] it was 3.79 µM (active); in [14], 1.51 µM (active); in assay [15], 1.9 µM (active); in [16], 2 µM (active); in assay [17] it was 0.891 µM (active).

On to `CC(=O)OCC(=O)NCCCOc1cccc(CN2CCCCC2)c1`, for which the activity, negative = inhibition in assay [1] (setting [19]) is 16.5%; in assay [1] (setting [20]) it was 8.13%. Also, the Potency entry in [2], in assay [3], in assay [4], in assay [5], in assay [6] and in [7] was “inactive” each time. Moreover, the Potency entry in [8], in assay [9], in assay [10], in assay [11], in assay [12] and in assay [13] was “inactive” in each case. Besides, the Potency entry in assay [15], in assay [16] and in assay [17] was “inactive” each time.
